In PubChem BioAssay (EPA / NIEHS):
Records with an inconclusive call do not appear. Some structures have more than one record in an assay (separate samples or runs), and their calls can disagree. The source made the active and inactive calls. How the source made its calls: active means hit-call score of the fitted dose curve at least 0.9, where 1 is the maximum; inconclusive means response in the unintended direction; inactive means score below 0.9.

Assays:
[1] = target: Estrogen receptor (Homo sapiens) (UniProt P03372); assay: ATG_hERa_XSP1: Attagene TRANS-FACTORIAL Multi-Species (XSP1) HepG2 Assay for human Estrogen Receptor (ESR1) (AID 2283780)
Chain of Estrogen receptor (Homo sapiens) (P03372 whole entry, looked up, the tested form may be a part): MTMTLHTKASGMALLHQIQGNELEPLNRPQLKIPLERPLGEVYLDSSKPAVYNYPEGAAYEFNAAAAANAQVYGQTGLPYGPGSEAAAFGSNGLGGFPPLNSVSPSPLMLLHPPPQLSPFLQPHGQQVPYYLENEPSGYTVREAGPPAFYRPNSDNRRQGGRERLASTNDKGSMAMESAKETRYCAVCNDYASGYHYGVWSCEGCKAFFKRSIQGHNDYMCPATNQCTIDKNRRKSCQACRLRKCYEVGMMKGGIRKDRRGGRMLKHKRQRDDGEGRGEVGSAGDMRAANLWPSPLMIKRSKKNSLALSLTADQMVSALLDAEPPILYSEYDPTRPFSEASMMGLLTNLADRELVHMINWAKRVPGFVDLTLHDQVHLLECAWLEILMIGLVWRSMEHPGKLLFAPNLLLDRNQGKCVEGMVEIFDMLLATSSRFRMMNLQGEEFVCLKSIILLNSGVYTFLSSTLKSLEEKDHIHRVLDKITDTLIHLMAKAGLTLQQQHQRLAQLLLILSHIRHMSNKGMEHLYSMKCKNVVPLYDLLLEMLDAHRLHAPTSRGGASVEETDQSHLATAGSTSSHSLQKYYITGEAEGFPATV
How it was run: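 Reporter transcripts from multiplexed GAL4-UAS units driven by NR-Gal4 chimeras in transiently transfected HepG2 were measured by RT-PCR with capillary electrophoresis 24 h post-dose, with 3 nM 6-alpha-fluorotestosterone present; gain-of-signal relative to DMSO.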

[2] = ACEA_AR_agonist_AUC_viability: ACEA Biosciences xCELLigence Real-Time Cell Analysis on Androgen Receptor Agonism for Viability (AID 2283775);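 on AC50: viability read 80 hours after compound addition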
How it was run: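 Viability endpoint from xCELLigence impedance in 22Rv1 prostate cells at 80 h. Eight-point series, 100 uM maximum final.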

[3] = ACEA_AR_antagonist_AUC_viability: ACEA Biosciences xCELLigence Real-Time Cell Analysis on Androgen Receptor Antagonism for Viability (AID 2283776);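 further: 22Rv1 human prostate cancer cells growing on impedance electrode plates; area under impedance growth curve at 80 h after dosing as viability; hits lower the growth signal relative to DMSO meaning cytotoxicity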
How it was run: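 Real-time electrical impedance tracks 22Rv1 proliferation after continuous compound exposure (top 100 uM final, 1:4 steps, 8 concentrations). The 80 h area-under-curve serves as the cytotoxicity readout relative to DMSO.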

[4] = ACEA_ER_AUC_viability: ACEA Biosciences xCELLigence Real-Time Cell Analysis on Estrogen Receptor Agonism for Viability (AID 2283782);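 further: hit means loss of impedance signal meaning reduced cell growth or viability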
How it was run: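 Viability endpoint: reduced impedance area under the curve relative to DMSO, recorded by real-time electrode sensing over ~80 h of continuous exposure. Duplicate plates of T47D in hormone-depleted medium; eight concentrations, 1:4 dilutions, 100 uM maximum.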

Cc1c2ccccc2c(C)c2c1ccc1ccccc12
AC50 [1]: 3.92 µM (active)

Cc1cccc2ccccc12
outcome [2]: inactive | outcome [3]: inactive | outcome [4]: inactive

CN(C)C(=O)C1(N2CCCCC2)CCN(CC[C@@]2(c3ccc(Cl)c(Cl)c3)CN(C(=O)c3ccccc3)CCO2)CC1
AC50 [2]: 10.5 µM (active) | AC50 [3]: 11.5 µM (active) | AC50 [4]: 10.3 µM (active)

Oc1ccc2ccccc2c1
outcome [3]: inactive

Cc1ccc(C(C)C)cc1
outcome [2]: inactive | outcome [3]: inactive | outcome [4]: inactive

CC1(C)NC(=O)N(c2ccc([N+](=O)[O-])c(C(F)(F)F)c2)C1=O
AC50 [3]: 68.9 µM (active) | outcome [4]: inactive

Cc1cc2c(cc1C(F)(F)F)N(C(=O)Nc1ccc(Oc3cccnc3C)nc1)CC2
AC50 [2]: 17.1 µM (active) | AC50 [3]: 15.1 µM (active) | AC50 [4]: 15.6 µM (active)

OCCO
outcome [2]: inactive | outcome [3]: inactive | outcome [4]: inactive

c1ccc2n[nH]nc2c1
outcome [2]: inactive | outcome [3]: inactive | outcome [4]: inactive

O=C1O[C@H]([C@@H](O)CO)C(O)=C1O
outcome [2]: inactive | outcome [3]: inactive | outcome [4]: inactive

CCCCCCCCCCCC[N+](C)(C)C
AC50 [3]: 9.45 µM (active) | AC50 [4]: 50 µM (active)

COc1cccc([C@H](O)C2CCN(CCc3ccc(F)cc3)CC2)c1OC
AC50 [2]: 50 µM (active) | AC50 [3]: 35.7 µM (active) | outcome [4]: inactive

CC(O)CC(C)(C)O (stereo not drawn)
outcome [3]: inactive

CCCCCCCCCC(=O)O
outcome [2]: inactive | outcome [3]: inactive | outcome [4]: inactive

CCN(CC)C(=O)c1cc(S(=O)(=O)Cc2ccccc2)c(N2CCC(c3ccccc3)CC2)cc1N(CC)CCN(C)C
AC50 [4]: 4.19 µM (active)

CCN(Cc1cccnc1)C(=O)c1cccc(Cl)c1[C@]1(C)C(=O)N(Cc2ccc(OC)cc2OC)c2ccc(Cl)cc21
AC50 [2]: 23.8 µM (active) | AC50 [3]: 20.7 µM (active) | outcome [4]: inactive

CCCOC(=O)c1cc(O)c(O)c(O)c1
AC50 [2]: 50 µM (active) | AC50 [3]: 31.4 µM (active) | outcome [4]: inactive

CC[C@H](NC(=O)c1cc(F)ccc1NS(=O)(=O)c1cccc2cccnc12)c1ccccc1
AC50 [2]: 57.2 µM (active) | outcome [4]: inactive

CCCCCc1ccc(N)cc1
AC50 [2]: 50 µM (active) | outcome [3]: inactive | AC50 [4]: 50 µM (active) | outcome [4]: inactive

Cc1ncc(CO)c(CO)c1O
outcome [2]: inactive | outcome [3]: inactive | outcome [4]: inactive

CCCC(=O)OCCC(C)C
outcome [2]: inactive | outcome [4]: inactive

CC(=O)N1CCN(c2ccc(OC[C@H]3CO[C@](Cn4ccnc4)(c4ccc(Cl)cc4Cl)O3)cc2)CC1
AC50 [2]: 29.2 µM (active) | AC50 [3]: 32.4 µM (active) | AC50 [4]: 86.7 µM (active)

CCOC(=O)O[C@H](C)OC(=O)c1ccc2c(c1)cc(C(=O)NC1CCN(C(C)C)CC1)n2Cc1cc(-c2ccc(Cl)s2)on1
AC50 [2]: 10.3 µM (active) | AC50 [3]: 4.55 µM (active) | AC50 [4]: 5.33 µM (active)

O=CCCCC=O
AC50 [2]: 35.2 µM (active) | AC50 [3]: 23.3 µM (active) | AC50 [4]: 40 µM (active)

CN(C)c1ccc(C(=C2C=CC(=[N+](C)C)C=C2)c2ccc(N(C)C)cc2)cc1
AC50 [2]: 0.281 µM (active) | AC50 [3]: 0.161 µM (active) | AC50 [4]: 5.4 µM (active)

CN1C(=O)CC[C@H]1c1cccnc1
outcome [2]: inactive | outcome [3]: inactive | outcome [4]: inactive

CCCCCCCC[Si](OCC)(OCC)OCC
outcome [3]: inactive | AC50 [4]: 89.3 µM (active) | outcome [4]: inactive

CCCCCCCCCCCO
AC50 [2]: 90.2 µM (active) | AC50 [3]: 85 µM (active) | AC50 [4]: 50 µM (active)

CC(C)(O)c1ccc(CNC(=O)c2cccnc2Oc2ccc3nonc3c2)cc1
outcome [2]: inactive | outcome [3]: inactive | outcome [4]: inactive

c1ccc2ccccc2c1
outcome [3]: inactive | outcome [4]: inactive

CCCCCCCCN(C)CCCCCCCC
outcome [3]: inactive | outcome [4]: inactive

O=C=NCCCCCCN=C=O
outcome [4]: inactive

COCC(C)OCC(C)OCC(C)O (stereo not drawn)
outcome [3]: inactive | outcome [4]: inactive

Clc1cc(Cl)c2c(c1)N=C1CCCCCN1C2
outcome [2]: inactive | outcome [3]: inactive | outcome [4]: inactive

CCO[Si](CCCNC(N)=O)(OCC)OCC
outcome [2]: inactive | outcome [3]: inactive | outcome [4]: inactive

Cc1cn([C@H]2C[C@H](N=[N+]=[N-])[C@@H](CO)O2)c(=O)[nH]c1=O
outcome [3]: inactive | outcome [4]: inactive

NCc1cccc(C2CCN(C(=O)c3ccc(C#Cc4ccccc4F)o3)CC2)c1
AC50 [2]: 21.2 µM (active) | AC50 [3]: 22.1 µM (active) | AC50 [4]: 7.73 µM (active)

CCN(Cc1cccc(S(=O)(=O)O)c1)c1ccc(C(=C2C=CC(=[N+](CC)Cc3cccc(S(=O)(=O)O)c3)C=C2)c2ccccc2S(=O)(=O)[O-])cc1
outcome [3]: inactive | outcome [4]: inactive

O=C(O)c1ccccc1C(=O)OCc1ccccc1
outcome [3]: inactive | outcome [4]: inactive
